A selection: hits, their analogues and other compounds. The true share with any hit is near 7.9%.
NOMO-1 viab – STK33 inhibitor candidate reducing NOMO-1 cell viability. inhibition, % (test concentration not listed). hit rate 7.5% among 37,000. AID 2330. NOMO-1 AML viability, CellTiter-Glo luminescence, 72 h; in the data active = inhibition above about 80%; inconclusive = no clear call, values can overlap the other calls
PD-1 reverse act – reversal of PD-1 mediated T-cell inhibition | primary human CD4 T cells, PD-L1 beads, CellTiter-Glo 96 h | activation, % (no concentration beside the values) | 29,000 tested, under 10 active; call rule not given here
MITF inhib – inhibitors of MITF; inhibition, % (concentration not given with the values); TRPM1 promoter luciferase, luminescence, 24 h; AID 2240; hit rate 0.28% among 37,000; in the data active = inhibition above about 85%; inconclusive = no clear call, values can overlap the other calls; inactive = below about 68%;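 also: human melanocyte line stably carrying TRPM1 promoter luciferase reporter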
Hedgehog inh – blocks Sonic Hedgehog signaling. Shh-LIGHT2 Gli-luciferase reporter, 30 h. inhibition, % (no concentration beside the values). hit rate 2.1% among 22,000. AID 2313;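 active = mean inhibition across valid replicates above about 65%, limit read from the data; inconclusive = mean under the limit, yet half or more replicates past it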;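 also: pathway switched on by Shh-conditioned medium diluted 1 in 25 in low serum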
A number is an active result; n = inactive; u = inconclusive; x = not tested or not shown.

SMILES	NOMO-1 viab	PD-1 reverse act	MITF inhib	Hedgehog inh
C[C@@H]1CN([C@@H](C)CO)C(=O)c2cccc(NS(=O)(=O)c3ccccc3)c2O[C@@H]1CN(C)Cc1ccc(-c2ccccc2)cc1	98	n	n	n
C[C@@H]1CN([C@H](C)CO)C(=O)c2cccc(NS(=O)(=O)c3ccc(Cl)cc3)c2O[C@@H]1CN(C)C(=O)Nc1ccc(C(F)(F)F)cc1	n	n	n	n
CC1(C)Cc2ccccc2C(Nc2nc(-c3ccccc3)cs2)=N1	n	n	n	n
O=C(CC1OCCN(Cc2ccccc2)C1=O)Nc1cccc(Cl)c1 (stereo unspecified)	n	n	n	x
C[C@H](CO)N1C[C@H](C)[C@@H](CN(C)Cc2ccc(C(F)(F)F)cc2)Oc2c(NC(=O)c3nc4ccccc4s3)cccc2C1=O	106	n	n	n
Cc1cccc(-n2c(N)cc(=O)nc2SCC(=O)Nc2sc3c(c2C#N)CCCCCC3)c1	n	n	n	x
C[C@H](CO)N1C[C@H](C)[C@H](CN(C)Cc2ccc(-c3ccccc3)cc2)Oc2ccc(NC(=O)Cc3cn(C)c4ccccc34)cc2C1=O	85	n	n	x
C[C@H]1CN([C@@H](C)CO)C(=O)c2cccc(NC(=O)Nc3cccc4ccccc34)c2O[C@H]1CN(C)Cc1ccc(Oc2ccccc2)cc1	93	n	n	n
CC(=O)C1C(=O)[C@@H]2[C@H]3c4c[nH]c5cccc(c45)C[C@H]3C(C)(C)N2C1=O (stereo partly specified)	130.9	n	n	77.0
O=C(Oc1ccc(C=Nc2ccc(F)cc2)cc1)c1ccco1	n	n	n	n
COC(=O)COc1ccc(S(=O)(=O)NC2CCCCCC2)cc1	119	n	n	x
Cc1ccc(S(=O)(=O)N(C)C[C@H]2Oc3c(NC(=O)Nc4ccc(C(F)(F)F)cc4)cccc3C(=O)N([C@H](C)CO)C[C@@H]2C)cc1	n	x	n	n
O=C1C=CC(=C(c2ccc(O)cc2)c2ccc(O)cc2)C=C1	108	x	n	66
Cc1cc(C)nc(N/C(=N/S(=O)(=O)c2ccc(Br)cc2)N2CCC(C)CC2)n1	n	n	n	n
CCc1c(O)cc(O)c2c1O[C@H](C)CC2=O	n	n	n	n
C[C@@H]1CN([C@H](C)CO)C(=O)Cc2cc(NS(=O)(=O)c3ccccc3)ccc2O[C@@H]1CN(C)Cc1ccc(C(=O)Nc2ccccc2N)cc1	116	n	n	x
COc1ccc(-c2ccc(CCC(=O)O)n2-c2ccc(Br)cc2)cc1	n	x	n	x
C[C@H](CO)N1C[C@H](C)[C@H](CN(C)Cc2ccc(C(F)(F)F)cc2)Oc2ccc(NC(=O)Nc3ccc(F)cc3)cc2CC1=O	113.2	n	n	n
CC(C)(C)Nc1cccccc1=NCc1ccccc1	92	n	n	x
C[C@H]1CN([C@@H](C)CO)C(=O)c2cc(NC(=O)Nc3ccc4c(c3)OCO4)ccc2O[C@H]1CN(C)Cc1ccc(Cl)c(Cl)c1	n	n	n	n
C[C@@H]1CN([C@H](C)CO)C(=O)Cc2cc(NS(=O)(=O)c3ccc(F)cc3)ccc2O[C@@H]1CN(C)Cc1ccc(C(F)(F)F)cc1	111.0	n	n	u
Cc1cc(C(=O)Nc2cccc3c2O[C@@H](CN(C)S(=O)(=O)c2ccc(Cl)cc2)[C@@H](C)CN([C@H](C)CO)C3=O)n(C)n1	n	n	n	78
Cc1cc(C)c(C)c(OCC(=O)NCc2cccnc2)c1	n	n	n	x
C[C@H]1CN([C@@H](C)CO)C(=O)c2cccc(NC(=O)Nc3ccc(F)cc3)c2O[C@@H]1CN(C)CC1CCCCC1	u	n	n	n
Cc1ccc(Oc2ncccc2NC(=O)c2ccc(Cl)cc2Cl)c2c1CCC2	n	n	n	n
SMILES	NOMO-1 viab	PD-1 reverse act	MITF inhib	Hedgehog inh
O=C1CC(c2ccccc2)Oc2ccc(Cl)cc21 (stereo unspecified)	115.0	n	n	n
C[C@@H]1CCCCO[C@@H](CN(C)Cc2ccc(C(F)(F)F)cc2)[C@@H](C)CN([C@H](C)CO)C(=O)c2cc(NS(=O)(=O)c3ccc(F)cc3)ccc2O1	110	n	n	n
COc1ccc(-c2c(C(F)(F)F)oc3cc(OCC(=O)Nc4ccc(C)cc4)ccc3c2=O)cc1OC	n	x	n	x
O=C(CCCN1C(=O)c2ccccc2C1=O)Nc1ccc2ccccc2c1	n	x	n	x
CCOC(=O)c1cnc(SCC(=O)Nc2ccc(Cl)cc2Cl)nc1N	n	n	n	x
COc1cc(OC)c(C2=NOC(C(=O)Nc3c(C)nn(Cc4ccc(F)cc4)c3C)C2)cc1Cl (stereo unspecified)	n	n	n	x
C[C@H]1CN([C@@H](C)CO)C(=O)Cc2cc(NS(=O)(=O)c3ccccc3)ccc2O[C@H]1CN(C)Cc1ccc(Oc2ccccc2)cc1	n	x	n	n
Cc1ccc(F)c(NC(=O)CSc2nnc(-c3ccccc3)n2C)c1	n	n	n	x
Cc1c(C(=O)Nc2cnccn2)oc2ccccc12	112.3	n	n	x
O=C(CCc1ccc(O)cc1)CC(O)CCc1ccc(O)c(O)c1 (stereo unspecified)	85	n	n	n
Cc1[nH]c2ccccc2c1/C=C/c1nc2ccccc2c(=O)n1CCCO	n	n	n	x
C[C@@H]1CN([C@@H](C)CO)C(=O)c2cc(NS(=O)(=O)c3ccc(F)cc3)ccc2O[C@H]1CN(C)Cc1ccc(-c2ccccc2)cc1	106.6	x	n	n
COc1ccccc1OCC(=O)Nc1cccc(-c2nc3ccccc3s2)c1	n	n	n	x
CCOC(=O)c1cc(NC(=O)CSc2nc3ccccc3[nH]2)ccc1Cl	100.5	n	n	x
C[C@H](CO)N1C[C@H](C)[C@H](CN(C)Cc2ccc(Cl)c(Cl)c2)Oc2c(NC(=O)Nc3ccc(F)cc3)cccc2C1=O	99	n	n	n
C[C@@H]1CN([C@H](C)CO)C(=O)Cc2cc(NC(=O)Nc3ccc(C(F)(F)F)cc3)ccc2O[C@@H]1CN(C)C(=O)Nc1ccc2c(c1)OCO2	113.2	n	n	n
COc1cc(O)c(Cc2ccccc2O)c(O)c1C(=O)CCc1ccccc1	114	n	n	n
Cc1ccc(S(=O)(=O)Nc2cccc3c2O[C@@H](CN(C)Cc2ccc(Cl)c(Cl)c2)[C@@H](C)CN([C@H](C)CO)C3=O)cc1	119.0	n	n	113.2
O=c1cc(-c2ccccc2)n(-c2ccccc2)cn1	101	n	n	n
CC(NCCc1ccc(O)cc1)C(O)c1ccc(O)cc1 (stereo unspecified)	n	x	n	n
C[C@@H]1CN([C@@H](C)CO)C(=O)c2cccc(NC(=O)C3CCOCC3)c2O[C@H]1CN(C)S(=O)(=O)c1ccc(Cl)cc1	n	n	n	n
O=C1/C(=C/c2ccc3ccccc3c2)COc2ccccc21	113	n	n	n
COc1ccc(NC(=O)Nc2cccc3c2O[C@@H](CN(C)Cc2ccc(-c4ccccc4)cc2)[C@@H](C)CN([C@H](C)CO)C3=O)cc1	113	n	n	n
